The sample as a whole holds a higher share of hits than the screen did.
Shiga inhibitor – blocks Shiga toxin action in Vero cells; Vero cells, Shiga toxin protein synthesis inhibition reporter; inhibition, % at 38.7 µM; hit rate 9.2% among 290,000; AID 2315; in the data active = inhibition mostly above about 28%, no sharp cut-off; inactive = mostly below about 43%; also: 0% is about no effect
Cycloheximide cs – counter-screen hit for Shiga toxin inhibitors, cycloheximide; cell reporter, cycloheximide protein synthesis inhibition counterscreen; max response, %; hit rate 12% among 300,000; AID 2314; in the data active = max response mostly above about 13%, no sharp cut-off; inactive = mostly below about 14%; also: read at 38.3 µM for the half of the compounds with a filed dose; 0% is about no effect
RE007 growth inh – less growth of the S. pombe RE007 Vpr strain | hit rate 0.21% among 360,000 | S. pombe RE007 Vpr strain, BacTiter-Glo ATP luminescence, 24 h | Potency, µM (series often up to 92.2 µM), without a hit: top-dose activity change, negative = less growth, most hits filed as inhibitors | AID 651644; active = well fitted falling curve with a large enough effect; inconclusive = small, poorly fitted or top-dose-only effect; inactive = no such curve, though single readings can be large or run the other way; also: potency is read from the fitted curve at half-maximal effect; % is scaled to controls: 0 for no effect and ±100 for the full control effect; nearly all actives have a fitted effect of over 50% in size
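Fission yeast strain RE007, carrying one chromosomally integrated HIV-1 vpr copy, was seeded at OD 0.01 in PMG+AL medium with 23 nL pinned compound. After 24 h at 30 °C and 99% humidity, viability was read by BacTiter-Glo luminescence.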
LmPK inhibitor – inhibitors of Leishmania mexicana pyruvate kinase; Q27686; purified LmPK, Kinase-Glo ATP luminescence, 1 h; Potency, µM (top dose mostly 57.5 µM), without a hit: top-dose activity change, negative = inhibition, actives largely listed as inhibitors; hit rate 0.37% among 290,000; AID 1721; also: potency is read from the fitted curve at half-maximal effect; % is scaled to controls: 0 for no effect and ±100 for the full control effect
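Kinase-Glo luminescence read after 1 h RT reaction of 0.1 nM LmPK with 0.5 mM PEP and 0.1 mM ADP. Activity scaled between uninhibited and enzyme-free controls.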
TbPYK inhibitor – blocks Trypanosoma brucei pyruvate kinase; Q57TT1; TbPYK enzyme, Kinase-Glo Plus ATP luminescence, 45 min; Potency, µM (doses to about 76.8 µM), without a hit: top-dose activity, negative = inhibition, usual class: inhibitors; hit rate 0.12% among 410,000; also: potency is read from the fitted curve at half-maximal effect; % is scaled to controls: 0 for no effect and ±100 for the full control effect; nearly all actives have a fitted effect of over 50% in size
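In this concentration-response screen, enzyme-free wells defined baseline while DMSO plates tracked drift. Each reaction combined TbPYK, substrate, compound and 130 uM ADP for 45 min at room temperature. Kinase-Glo Plus luminescence gave the signal.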
FBPA Giardia inh – inhibitors of Giardia lamblia fructose-1,6-bisphosphate aldolase | purified Giardia FBPA | Potency, µM (highest dose often 59.6 µM), for inactives: top-dose activity, negative = inhibition, actives largely listed as inhibitors | hit rate 0.71% among 290,000; also: potency is read from the fitted curve at half-maximal effect; % is scaled to controls: 0 for no effect and ±100 for the full control effect; nearly all actives have a fitted effect of over 55% in size
Target sequence (A8B2U2 whole entry, looked up): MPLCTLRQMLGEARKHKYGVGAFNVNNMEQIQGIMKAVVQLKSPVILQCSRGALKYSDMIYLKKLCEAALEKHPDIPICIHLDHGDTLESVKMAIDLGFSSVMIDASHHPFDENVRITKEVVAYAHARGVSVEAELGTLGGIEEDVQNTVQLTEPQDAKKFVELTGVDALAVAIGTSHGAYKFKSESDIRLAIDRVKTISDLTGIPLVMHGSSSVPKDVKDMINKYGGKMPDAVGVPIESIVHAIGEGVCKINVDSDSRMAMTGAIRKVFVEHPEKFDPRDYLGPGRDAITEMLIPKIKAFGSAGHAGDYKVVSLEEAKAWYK
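Giardia FBPA (40 nM reagent) was preincubated 10 min at RT with compound (up to 57.5 uM final), then substrate plus GAPDH/TPI/NAD/arsenate coupling system with diaphorase/resazurin was added; resorufin fluorescence (525/598 nm) was read after 20 min.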
* = called active by the depositor. Unless noted, calls follow the shape of the dose curve; as a rule, active = well fitted curve in the direction sought with a large enough effect; inconclusive = small, poorly fitted or top-dose-only effect, or another doubt; inactive = no such curve, though single readings can be large; an effect the other way counts as inactive or inconclusive.

CC(=O)Oc1ccc(-c2csc(Nc3cccc(C)n3)n2)cc1 was read as Shiga inhibitor 91*, Cycloheximide cs 45*, RE007 growth inh -14%, LmPK inhibitor -9%, TbPYK inhibitor 4% and FBPA Giardia inh 4%.
Screening CCOC(=O)NC1(Nc2ccc(C)cc2)Oc2ccccc2O1 returned Shiga inhibitor 46*, Cycloheximide cs 55*, RE007 growth inh -14%, LmPK inhibitor 4%, TbPYK inhibitor inconclusive and FBPA Giardia inh -12%.
For CCOc1ccc2nc(SCC(=O)N3CCCCCC3)c(C#N)cc2c1 the results were Shiga inhibitor 16, Cycloheximide cs 8, RE007 growth inh 8%, LmPK inhibitor -4%, TbPYK inhibitor 9% and FBPA Giardia inh inconclusive.
`Cc1ccc(C(=O)CSc2nnc(-c3ccccc3)n2-c2ccccc2)o1` gave Shiga inhibitor -2, Cycloheximide cs -4, RE007 growth inh 19%, LmPK inhibitor -1%, TbPYK inhibitor -16% and FBPA Giardia inh 6%.
For Cc1cc(NC(=O)Cc2ccsc2)ccc1Br the results were Shiga inhibitor 69*, Cycloheximide cs 33*, RE007 growth inh 17%, LmPK inhibitor 2%, TbPYK inhibitor -5% and FBPA Giardia inh -3%.
Screening CCOC(=O)C1CCCN(CCC(=O)Nc2ccc(C)c(C)c2)C1 (configuration not stated) returned Shiga inhibitor -1, Cycloheximide cs 2, RE007 growth inh -5%, LmPK inhibitor 2%, TbPYK inhibitor 7% and FBPA Giardia inh -3%.
`Cc1cc(C)n(-c2nc3ccccc3c(=O)n2OCC#N)n1` gave Shiga inhibitor 115*, Cycloheximide cs 38*, RE007 growth inh inconclusive, LmPK inhibitor -5%, TbPYK inhibitor -6% and FBPA Giardia inh 8%.
Screening CNCCCOc1ccc(C(C)(C)c2ccccc2)cc1 returned Shiga inhibitor 11, Cycloheximide cs 19, LmPK inhibitor -1% and FBPA Giardia inh inconclusive.
Screening Cc1ccc(C)c(OCC(=O)N2CCOCC2)c1 returned Shiga inhibitor -3, Cycloheximide cs 3, RE007 growth inh 4%, LmPK inhibitor 1%, TbPYK inhibitor -7% and FBPA Giardia inh 0%.
Cc1ccc(/C=C/C(=O)c2cc(Br)ccc2OC(=O)c2ccco2)cc1 was read as Shiga inhibitor 49*, Cycloheximide cs 24*, RE007 growth inh 11%, LmPK inhibitor 4%, TbPYK inhibitor 3% and FBPA Giardia inh 11%.
`COC(=O)c1ccc(NC(=O)c2ccccc2NS(C)(=O)=O)cc1` gave Shiga inhibitor 48*, Cycloheximide cs 24*, RE007 growth inh -18%, LmPK inhibitor -2%, TbPYK inhibitor 0% and FBPA Giardia inh -2%.
Screening Cc1cc(-n2c(C)cc(C(=O)CN3C(=O)NC4(CCCC4)C3=O)c2C)no1 returned Shiga inhibitor 23, Cycloheximide cs 27*, RE007 growth inh 11%, LmPK inhibitor 0%, TbPYK inhibitor 0% and FBPA Giardia inh 13%.
For CCOC(=O)C1(Cc2ccccc2)CCCN(C(=O)c2ccc(-n3ccnc3)cc2)C1 (configuration not stated) the results were Shiga inhibitor 42*, Cycloheximide cs 26*, RE007 growth inh -22%, LmPK inhibitor 0% and TbPYK inhibitor 1%.
Screening C[N+](C)(C)CCN1C(=O)c2ccccc2C1=O returned RE007 growth inh -7% and TbPYK inhibitor 0%.
`COc1ccc(C2=NOC(C(=O)Nc3ccc(C(C)=O)cc3)C2)cc1OC` (configuration not stated) gave Shiga inhibitor 75*, Cycloheximide cs 29*, RE007 growth inh 3%, LmPK inhibitor -1%, TbPYK inhibitor -9% and FBPA Giardia inh 4%.
For CCNC(=O)CC1C(=O)N(c2ccccc2)C(=O)N1Cc1ccc(F)cc1 (configuration not stated) the results were TbPYK inhibitor 1%.
Screening CCOC(=O)Cc1cnc(NC(=O)c2ccccc2)s1 returned Shiga inhibitor 91*, Cycloheximide cs 53*, RE007 growth inh -23%, LmPK inhibitor -15%, TbPYK inhibitor -4% and FBPA Giardia inh -5%.
CCOc1ccccc1-n1c(SCC(=O)Nc2ccccc2C(=O)O)nc2ccccc2c1=O was read as Shiga inhibitor 35*, Cycloheximide cs 36*, RE007 growth inh 5%, LmPK inhibitor -4%, TbPYK inhibitor 1% and FBPA Giardia inh 10%.
Screening COc1ccc(C(=O)Nc2cc(-c3ccccc3)nn2-c2ccccc2)cc1 returned TbPYK inhibitor 1%.
Screening CCCCCN(C(=O)NC(=O)Nc1ccc(C)cc1)S(=O)(=O)c1ccccc1 returned Shiga inhibitor 3, Cycloheximide cs 20*, RE007 growth inh -5%, LmPK inhibitor 1%, TbPYK inhibitor -1% and FBPA Giardia inh 3%.
`COc1ccccc1NCC(=O)c1ccc(Cl)cc1` gave Shiga inhibitor 13, Cycloheximide cs 6, RE007 growth inh -20%, LmPK inhibitor -5%, TbPYK inhibitor 0% and FBPA Giardia inh 4%.
Screening Cc1ccc(-c2csc(NC(=O)CCNC(=O)c3ccco3)n2)cc1 returned Shiga inhibitor 43*, Cycloheximide cs 20*, RE007 growth inh 12%, LmPK inhibitor 1%, TbPYK inhibitor 0% and FBPA Giardia inh -1%.
`C/C(=N\OCc1ccc(C#N)cc1)c1ccc(S(=O)(=O)N(C)C)cc1` gave Shiga inhibitor 80*, Cycloheximide cs 48*, RE007 growth inh 8%, LmPK inhibitor 2%, TbPYK inhibitor 8% and FBPA Giardia inh 10%.
Screening C#CC(CC)(CC)NC(=S)Nc1ccc(S(N)(=O)=O)cc1 returned Shiga inhibitor 44*, Cycloheximide cs 12*, RE007 growth inh -3%, LmPK inhibitor 1%, TbPYK inhibitor 1% and FBPA Giardia inh 0%.
CC(Sc1nnc(-c2cccnc2)n1N)C(=O)Nc1ccc2c(c1)OCCO2 (configuration not stated) was read as RE007 growth inh 1% and TbPYK inhibitor 1%.
`COc1ccc(N(CC(=O)Nc2cccc(C(F)(F)F)c2)S(C)(=O)=O)cc1` gave Shiga inhibitor 20, Cycloheximide cs active, RE007 growth inh 11%, LmPK inhibitor 6%, TbPYK inhibitor -3% and FBPA Giardia inh -7%.
Screening O=C(O)C1C2C=CC(C2)C1C(=O)Nc1ccc2c(c1)OCCO2 (configuration not stated) returned Shiga inhibitor 113*, Cycloheximide cs 80*, RE007 growth inh 1%, LmPK inhibitor 0%, TbPYK inhibitor -2% and FBPA Giardia inh 5%.
For O=C(NC(=O)c1ccccc1)Nc1ccc(-c2cnco2)cc1 the results were Shiga inhibitor 63*, Cycloheximide cs 32*, RE007 growth inh -19%, LmPK inhibitor -14%, TbPYK inhibitor 3% and FBPA Giardia inh 1%.
`COc1ccc(C(=O)C(=O)N2CCC(c3ccccc3)CC2)cn1` gave RE007 growth inh 4%.
CSCc1c(C(=O)Nc2ccc(N3CCOCC3)cc2)oc2ccccc12 was read as Shiga inhibitor -8, Cycloheximide cs 8, RE007 growth inh 90%, LmPK inhibitor 6%, TbPYK inhibitor -3% and FBPA Giardia inh -15%.
